Shown are actives, neighbours in structure and some others; about 12% of the full set was active somewhere.
HP1b chromo inh – inhibitors of HP1-beta chromodomain binding to methylated histone tails; P83916; AlphaScreen HP1-beta / biotin-H3K9me3 peptide binding; Potency, µM (doses to about 114 µM), most hits filed as inhibitors; 390,000 compounds, 0.56% hits; also: nearly all actives have a fitted effect of over 70% in size
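Compound inhibition of the preformed complex between 50 nM HP1-beta and 50 nM biotinylated H3K9me3 peptide was read by AlphaScreen. Buffer was PBS pH 7.4 with 0.01% Tween-20. Incubations ran 30 min at room temperature, with 10 ug/mL donor/acceptor beads.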
Sfp inh – Sfp phosphopantetheinyl transferase inhibition. 310,000 compounds, 3.5% hits. AID 1490. Potency, µM, most hits filed as inhibitors. Biochemical Sfp PPTase activity, qHTS. Q9F4F7;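 also: the enzyme is Sfp with the accession as filed and its product quenches rhodamine fluorescence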
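After 15 min at room temperature with compound, 15 nM Sfp received 5 uM rhodamine-CoA plus 12.5 uM BHQ-2-ybbR (50 mM Hepes pH 7.6, 10 mM MgCl2). Rate came from the fluorescence difference over 30 min, ex 525/em 598 nm.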
L3MBTL1 inh – L3MBTL1 (human) inhibition; 230,000 compounds, 0.66% hits; Potency, µM (top dose mostly 57.1 µM), usual class: inhibitors; AlphaScreen L3MBTL1–H3K9me1 peptide binding; AID 485360; also: nearly all actives have a fitted effect of over 60% in size
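L3MBTL1 50 nM + b-AHA-H3(1-15)K9me1 75 nM, 30 min RT; compound added, 30 min RT; streptavidin donor/Ni-chelate acceptor beads 10 ug/mL each final, 30 min RT dark; AlphaScreen read.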
G9a inh – inhibitors of human histone lysine methyltransferase G9a. Q96KQ7. G9a H3K9 monomethylation, AlphaScreen, 2 h. Potency, µM (series often up to 102 µM), hits mostly inhibitors. 350,000 compounds, 8.8% hits; also: nearly all actives have a fitted effect of over 75% in size
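G9a (20 nM) was preincubated 15 min with compound, then reacted 2 h at room temperature with 500 nM biotin-H3K9 peptide and 20 µM SAM. Monomethyl-H3K9 detected by AlphaScreen using anti-H3K9me1 antibody.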
BAZ2B block – blocks human BAZ2B | Q9UIF8 | AlphaScreen BAZ2B-H3K14Ac peptide displacement | Potency, µM (titrated, usually from 114 µM), most hits filed as inhibitors | 360,000 compounds, 4.4% hits; also: nearly all actives have a fitted effect of over 60% in size
Target sequence (Q9UIF8 whole entry, looked up): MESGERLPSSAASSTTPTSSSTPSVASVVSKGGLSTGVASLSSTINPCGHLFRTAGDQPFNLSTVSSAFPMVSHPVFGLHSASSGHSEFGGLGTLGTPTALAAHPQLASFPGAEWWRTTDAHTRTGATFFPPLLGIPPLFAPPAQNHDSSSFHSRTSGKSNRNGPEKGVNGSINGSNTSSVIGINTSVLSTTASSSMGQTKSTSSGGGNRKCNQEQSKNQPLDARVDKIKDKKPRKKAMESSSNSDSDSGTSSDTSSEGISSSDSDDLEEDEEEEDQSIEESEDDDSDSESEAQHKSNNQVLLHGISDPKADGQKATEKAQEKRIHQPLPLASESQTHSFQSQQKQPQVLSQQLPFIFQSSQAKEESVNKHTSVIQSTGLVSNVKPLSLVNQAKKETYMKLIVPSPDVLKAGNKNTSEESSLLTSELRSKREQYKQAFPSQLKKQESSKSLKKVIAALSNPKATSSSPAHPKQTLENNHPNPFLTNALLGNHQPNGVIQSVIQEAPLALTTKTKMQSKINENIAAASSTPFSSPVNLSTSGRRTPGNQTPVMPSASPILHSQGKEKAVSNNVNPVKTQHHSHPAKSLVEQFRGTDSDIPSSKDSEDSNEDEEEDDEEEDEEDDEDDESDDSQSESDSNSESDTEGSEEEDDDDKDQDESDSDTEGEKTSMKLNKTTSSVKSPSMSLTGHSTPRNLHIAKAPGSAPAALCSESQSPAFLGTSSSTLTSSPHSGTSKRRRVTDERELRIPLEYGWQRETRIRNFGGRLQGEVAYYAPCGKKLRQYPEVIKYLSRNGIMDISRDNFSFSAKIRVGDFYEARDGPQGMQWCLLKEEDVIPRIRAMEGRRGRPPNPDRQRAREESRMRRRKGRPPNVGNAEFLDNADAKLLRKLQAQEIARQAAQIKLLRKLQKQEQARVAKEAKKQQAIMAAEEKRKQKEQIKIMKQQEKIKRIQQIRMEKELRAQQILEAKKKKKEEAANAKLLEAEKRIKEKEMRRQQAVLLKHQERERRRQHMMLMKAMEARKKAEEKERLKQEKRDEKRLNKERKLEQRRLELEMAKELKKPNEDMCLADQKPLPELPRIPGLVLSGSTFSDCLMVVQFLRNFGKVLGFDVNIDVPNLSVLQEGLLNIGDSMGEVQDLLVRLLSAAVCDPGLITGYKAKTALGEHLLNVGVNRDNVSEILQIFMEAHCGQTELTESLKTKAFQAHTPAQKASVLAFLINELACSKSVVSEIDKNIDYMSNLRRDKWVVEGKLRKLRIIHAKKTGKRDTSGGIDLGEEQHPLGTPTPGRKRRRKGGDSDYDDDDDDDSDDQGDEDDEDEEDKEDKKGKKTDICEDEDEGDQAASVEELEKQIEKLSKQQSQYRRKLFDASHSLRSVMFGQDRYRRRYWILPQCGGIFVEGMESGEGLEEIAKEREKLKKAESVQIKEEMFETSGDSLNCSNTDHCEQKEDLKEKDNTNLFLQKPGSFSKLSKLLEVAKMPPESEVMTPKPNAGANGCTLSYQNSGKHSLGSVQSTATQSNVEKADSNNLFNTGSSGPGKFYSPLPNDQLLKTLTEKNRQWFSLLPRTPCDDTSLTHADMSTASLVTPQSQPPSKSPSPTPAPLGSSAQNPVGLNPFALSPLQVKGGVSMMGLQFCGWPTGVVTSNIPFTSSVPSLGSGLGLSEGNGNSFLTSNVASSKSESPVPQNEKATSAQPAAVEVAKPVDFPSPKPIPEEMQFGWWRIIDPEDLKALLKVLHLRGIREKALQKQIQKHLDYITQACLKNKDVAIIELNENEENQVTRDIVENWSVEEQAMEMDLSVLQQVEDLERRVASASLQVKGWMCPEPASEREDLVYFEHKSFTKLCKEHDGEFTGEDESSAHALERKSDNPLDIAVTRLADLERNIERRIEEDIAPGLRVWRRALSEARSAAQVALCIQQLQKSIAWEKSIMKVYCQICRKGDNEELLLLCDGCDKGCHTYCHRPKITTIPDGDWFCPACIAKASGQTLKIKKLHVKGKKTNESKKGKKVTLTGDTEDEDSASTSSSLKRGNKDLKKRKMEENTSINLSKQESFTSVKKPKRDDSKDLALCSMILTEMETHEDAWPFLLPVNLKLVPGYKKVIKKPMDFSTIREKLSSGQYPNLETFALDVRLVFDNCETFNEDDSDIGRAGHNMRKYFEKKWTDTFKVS
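AlphaScreen displacement: compounds (up to 110uM) incubated 30 min at room temperature with a preformed 50 nM BAZ2B/50 nM biotinylated H3K14Ac peptide complex in PBS pH 7.4 with Tween-20. Donor and acceptor beads at 10 ug/mL final added, 20 min light-protected before reading.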
JMJD2A Tudor – JMJD2A Tudor domain (human) inhibition; AlphaScreen JMJD2A-Tudor / H3K4me3 peptide binding; Potency, µM (top dose mostly 114 µM), hits mostly inhibitors; AID 504339; 390,000 compounds, 4.4% hits; also: nearly all actives have a fitted effect of over 50% in size
A number is an active result; [ ] = remark or other dose. Calls follow the shape of the dose curve; as a rule, active = well fitted curve in the direction sought with a large enough effect; inconclusive = small, poorly fitted or top-dose-only effect, or another doubt; inactive = no such curve, though single readings can be large; an effect the other way counts as inactive or inconclusive.

Results for O=C(Cc1csc(NC(=O)Nc2ccc(Cl)cc2)n1)NC1CCCC1 ?
HP1b chromo inh: inactive; L3MBTL1 inh: inactive; G9a inh: inconclusive; BAZ2B block: inactive; JMJD2A Tudor: inactive

How did O=C(NCC(=O)N1CCN(c2cccc(Cl)c2)CC1)c1ccc(Br)o1 do in these assays?
HP1b chromo inh: inactive; L3MBTL1 inh: inactive; G9a inh: inactive; BAZ2B block: inactive; JMJD2A Tudor: inactive

What do the screens show for `COC(=O)C1=C(C(=O)OC)[C@@H]2N(C)c3ccc(OC)cc3[C@@]23C[C@@H](C(=O)OC)N(S(=O)(=O)c2cccs2)C3=N1`?
Sfp inh: inactive

How did O=C1CCC(C(=O)OCc2ccccc2)N1 (centres undefined) do in these assays?
HP1b chromo inh: inactive; Sfp inh: inactive; G9a inh: 6.3µM; BAZ2B block: inactive; JMJD2A Tudor: inactive

Results for COc1ccc(OC)c(-n2c(=S)[nH]c3c(sc(=S)n3-c3ccccc3C)c2=O)c1 ?
HP1b chromo inh: inactive; Sfp inh: inactive; G9a inh: inactive; BAZ2B block: inconclusive; JMJD2A Tudor: 89µM

What do the screens show for `O=C(/C=C/c1ccco1)NC(=S)Nc1ccc(Cl)cn1`?
HP1b chromo inh: inactive; Sfp inh: inactive; G9a inh: 40µM; BAZ2B block: inconclusive; JMJD2A Tudor: inactive

Results for CN1c2ccccc2N(C)C1(C)c1ccccc1 ?
HP1b chromo inh: inconclusive; Sfp inh: inconclusive; L3MBTL1 inh: inconclusive; G9a inh: inconclusive; BAZ2B block: inactive; JMJD2A Tudor: 8.9µM

How did CCN(CC)CCN1C(=O)C(O)=C(C(=O)c2cc3ccccc3o2)C1c1cccnc1 (centres undefined) do in these assays?
HP1b chromo inh: inactive; Sfp inh: inactive; L3MBTL1 inh: inactive; G9a inh: 89µM; BAZ2B block: inactive; JMJD2A Tudor: inactive[11.4 µM]

How did O=C(NC(=S)Nc1ccccn1)c1ccccc1 do in these assays?
HP1b chromo inh: inactive; Sfp inh: inconclusive; G9a inh: 50.1µM; BAZ2B block: inactive; JMJD2A Tudor: inactive

Results for Cc1ccc(NCc2ccccc2OCc2ccccc2F)cc1 ?
HP1b chromo inh: inactive; Sfp inh: inactive; G9a inh: inconclusive; BAZ2B block: inconclusive; JMJD2A Tudor: inconclusive

What do the screens show for `O=C(C1CCCCN1S(=O)(=O)c1ccccc1)N1CCN(Cc2ccccc2)CC1` (centres undefined)?
HP1b chromo inh: inactive; Sfp inh: inactive; G9a inh: inconclusive; BAZ2B block: inactive; JMJD2A Tudor: inactive

What do the screens show for `Cc1oc(-c2ccccc2F)nc1CS(=O)(=O)CC(=O)N1CCN(Cc2ccccc2)CC1`?
HP1b chromo inh: inactive; Sfp inh: inactive; L3MBTL1 inh: inactive; G9a inh: 50.1µM; BAZ2B block: inactive; JMJD2A Tudor: inactive

Results for COc1cccc(CNc2ncnc3c2nnn3C)c1 ?
HP1b chromo inh: inactive; G9a inh: inactive; BAZ2B block: inactive; JMJD2A Tudor: inactive

How did COc1ccccc1CCC(=O)N1CCN(S(=O)(=O)c2cc(C(F)(F)F)ccc2Cl)CC1 do in these assays?
HP1b chromo inh: inactive; L3MBTL1 inh: inactive; G9a inh: 8.9µM; BAZ2B block: inactive; JMJD2A Tudor: inactive

How did COc1ccccc1C=NC(CO)C(O)c1ccc([N+](=O)[O-])cc1 (centres undefined) do in these assays?
HP1b chromo inh: inactive; Sfp inh: inactive; L3MBTL1 inh: inactive; BAZ2B block: inactive; JMJD2A Tudor: inactive

Results for Cc1nnc(N/N=C/c2ccccc2C(F)(F)F)n1N ?
HP1b chromo inh: inactive; Sfp inh: inactive; G9a inh: 45µM; BAZ2B block: inactive; JMJD2A Tudor: inactive

Results for CON(C)S(=O)(=O)c1ccc2c(c1)N(Cc1ccc(C)cc1)C(=O)C1CCCN21 (centres undefined) ?
HP1b chromo inh: inactive; Sfp inh: inactive; L3MBTL1 inh: inactive; G9a inh: 25.1µM; BAZ2B block: inactive; JMJD2A Tudor: inactive

Results for COc1ccc(-c2cc(C(F)(F)F)n3nc(C(=O)Nc4cc(C(F)(F)F)ccc4Cl)cc3n2)cc1OC ?
HP1b chromo inh: inactive; G9a inh: inactive; BAZ2B block: inactive; JMJD2A Tudor: inactive

Results for COc1ccc2oc(C(=O)N3CCN(S(=O)(=O)c4cccc([N+](=O)[O-])c4)CC3)c(C)c2c1 ?
HP1b chromo inh: inactive; Sfp inh: inactive; G9a inh: inactive; BAZ2B block: inactive; JMJD2A Tudor: inactive

How did CC(=O)OC1CC(OC(C)=O)[C@]2(C)C(CC(OC(C)=O)[C@@]3(C)C4=CC(=O)OC(c5ccoc5)[C@]4(C)CCC32)C1(C)C (some centres undefined) do in these assays?
Sfp inh: inactive; G9a inh: inactive[2.33 µM]

How did CCC1CN(C(=O)N2CCC(C(=O)NCCc3ccc(OC)cc3OC)CC2)c2cc(C)ccc2O1 (centres undefined) do in these assays?
HP1b chromo inh: inactive; G9a inh: inactive; BAZ2B block: inactive; JMJD2A Tudor: inactive

What do the screens show for `O=[N+]([O-])c1cc(/C=N/N2CCN(C3c4ccccc4-c4ccccc43)CC2)ccc1Cl`?
HP1b chromo inh: inactive; Sfp inh: inactive; L3MBTL1 inh: inactive; G9a inh: inconclusive; BAZ2B block: inconclusive; JMJD2A Tudor: inconclusive

Results for CC(=O)N1CCCc2cc(S(=O)(=O)N(C)CC(=O)Nc3ccc(C)cc3C)ccc21 ?
HP1b chromo inh: inactive; G9a inh: inactive; BAZ2B block: inactive; JMJD2A Tudor: inactive

How did COc1ccccc1NC(=O)Cn1nc2c3cc(F)ccc3n(Cc3cccc(C)c3)cc-2c1=O do in these assays?
HP1b chromo inh: inactive; G9a inh: inconclusive; BAZ2B block: inactive; JMJD2A Tudor: inactive

What do the screens show for `Cc1ccc(S(=O)(=O)c2c(N)n(CCCO)c3nc4ccccc4nc23)cc1`?
HP1b chromo inh: inactive; Sfp inh: inactive; G9a inh: inactive; BAZ2B block: 56.2µM; JMJD2A Tudor: inactive

How did Cc1ccc(C(c2ccc(C)o2)c2cccc([N+](=O)[O-])c2O)o1 do in these assays?
HP1b chromo inh: inconclusive; Sfp inh: inconclusive; L3MBTL1 inh: inactive; G9a inh: 39.8µM; BAZ2B block: 39.8µM; JMJD2A Tudor: 50.1µM

What do the screens show for `COc1ccc(-n2c(=O)c3c4c(sc3n(Cc3ccccc3)c2=O)CCC4)c(OC)c1`?
HP1b chromo inh: inactive; G9a inh: inconclusive; BAZ2B block: inactive; JMJD2A Tudor: inactive

How did CCCCc1ccc(NC(=O)c2cc3c(=O)n4ccccc4nc3s2)cc1 do in these assays?
HP1b chromo inh: inactive; G9a inh: inactive; BAZ2B block: inactive; JMJD2A Tudor: inactive

What do the screens show for `O=C(NC(=S)Nc1cccnc1Cl)c1ccco1`?
HP1b chromo inh: inconclusive; Sfp inh: inactive; L3MBTL1 inh: inactive; G9a inh: 56.2µM; BAZ2B block: inactive; JMJD2A Tudor: inactive

How did FC(F)(F)c1ccccc1-c1nc(NC2CCNCC2)c2ccccc2n1 do in these assays?
Sfp inh: inactive; G9a inh: inactive[0.501 µM]

What do the screens show for `CN(C)C(=O)CNc1n[nH]c(=S)[nH]c1=O`?
HP1b chromo inh: inactive; Sfp inh: 20µM; L3MBTL1 inh: inactive; G9a inh: inactive; BAZ2B block: inactive; JMJD2A Tudor: inactive

What do the screens show for `CCOc1cccc(C(=O)NC(=S)Nc2ccc(N3CCN(CC)CC3)cc2)c1`?
HP1b chromo inh: inconclusive; Sfp inh: inactive; L3MBTL1 inh: inactive; G9a inh: 14µM; BAZ2B block: 35µM; JMJD2A Tudor: 56µM

Bioassay records as filed in PubChem.
